The record followed here is PubChem BioAssay (NCI).

Among the test systems are DU-145 prostate; K-562 leukemia; MALME-3M melanoma; MDA-MB-231 breast; RXF 393 renal; SF-268 CNS; SF-295 CNS; SF-539 CNS; UACC-257 melanoma.
Common to all, as to test: NCI-60 one-dose screen, 48 h (100 = growth as untreated, 0 = no growth, -100 = all killed)
Holding throughout (settings): 10 µM unless noted

This is part of a sample that, as a whole, favours compounds with a hit. Of some 83,000 tested, about 20% had one in any assay.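 Step 1: grow cells in 96-well plates. Step 2: add test compound at a single concentration. Step 3: incubate 48 h. Step 4: record percent growth.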 Unmarked numbers belong to inactive results. The source made the active and inactive calls. How the source made its calls: active means growth percent below 10; inactive means the rest.

As to `COC1(OC)N=C(N)C2(C#N)C3(C(=O)Nc4ccccc43)C12C#N` (stereo not drawn), the growth in the assay on DU-145 prostate is 68.2%; in the assay with K-562 leukemia it was 85.3%; in the assay on MALME-3M melanoma, -3.2% (active); in the assay with MDA-MB-231 breast, 73.6%; with RXF 393 renal, 61%; in the assay on SF-268 CNS, 105%. Besides, the growth in the assay with SF-295 CNS is 96.4%; in the assay on SF-539 CNS it was 61.2%; in the assay on UACC-257 melanoma, 100%.

With `Nc1cc(N)c2nc(-c3ccccc3)c(NCCc3ccc(Cl)c(Cl)c3)nc2c1`, the growth with DU-145 prostate is -98.6% (active); with K-562 leukemia, -16.9% (active); in the assay with MALME-3M melanoma, -93.3% (active); with MDA-MB-231 breast, -71.1% (active); in the assay with RXF 393 renal, -94.3% (active); in the assay with SF-268 CNS, 0.859% (active). The growth is -74.2% (active) in the assay with SF-295 CNS, -96.7% (active) in the assay on SF-539 CNS and 5.16% (active) in the assay on UACC-257 melanoma.

For the compound `COc1ccccc1CNCCCN1C(=O)c2ccc3c4c(ccc(c24)C1=O)C(=O)N(CCCNCc1ccccc1OC)C3=O`, the growth with DU-145 prostate was -81.4% (active); with K-562 leukemia it was -44.2% (active); in the assay with MALME-3M melanoma, -73.6% (active); in the assay on MDA-MB-231 breast it was -13.1% (active); with RXF 393 renal it was -93.9% (active); in the assay on SF-268 CNS it was -64.4% (active). Besides, the growth is -56.3% (active) in the assay with SF-295 CNS, -70.7% (active) with SF-539 CNS and -97.9% (active) in the assay with UACC-257 melanoma.

`Cc1nn(-c2ccccc2)c(N)c1N=C1NC(=O)/C(=C/c2ccc(Cl)cc2)S1`: the growth in the assay on DU-145 prostate was 86.9%; in the assay with K-562 leukemia, 73.2%; in the assay with MALME-3M melanoma, 87.4%; in the assay on MDA-MB-231 breast, 105%; with RXF 393 renal, 109%; in the assay on SF-268 CNS, 83.7%. The growth is 86.5% in the assay on SF-295 CNS, 81% in the assay with SF-539 CNS and 105% in the assay with UACC-257 melanoma.

On to `CCOC(=O)c1cc(-c2ccc(OC)cc2)[nH]c1NNC(=O)CCOC`, for which the growth with DU-145 prostate was 108%; in the assay on K-562 leukemia, 99.8%; in the assay with MALME-3M melanoma it was 98.4%; in the assay with MDA-MB-231 breast it was 95%; with RXF 393 renal, 104%; in the assay on SF-268 CNS it was 121%. Moreover, the growth with SF-295 CNS was 95.3%; with SF-539 CNS, 106%; with UACC-257 melanoma, 105%.

In the case of `O=C(Nn1cnc2ccccc21)N1CCCC1`, the growth was 102% in the assay with DU-145 prostate; 94% in the assay with K-562 leukemia; 92.2% with MALME-3M melanoma; 94.2% in the assay on MDA-MB-231 breast; 109% with RXF 393 renal; 117% with SF-268 CNS. Moreover, the growth was 98.7% in the assay on SF-295 CNS, 91.8% with SF-539 CNS and 101% in the assay with UACC-257 melanoma.

For the compound `O=C1NCCN1/N=C/c1c(Cl)nc2n1CCS2`, the growth with DU-145 prostate was 85.8%; in the assay on K-562 leukemia, 87.3%; in the assay with MALME-3M melanoma, 91.7%; in the assay with MDA-MB-231 breast, 130%; in the assay on RXF 393 renal, 150%; in the assay on SF-268 CNS, 113%. For the same compound, the growth in the assay with SF-295 CNS is 111%; with SF-539 CNS it was 94.9%; in the assay with UACC-257 melanoma it was 105%.

As to `COc1cc2c(/C=C3\C(=O)Nc4ccc(Br)cc43)c(Cl)n(C)c2cc1C`, the growth is 17.5% in the assay with DU-145 prostate; 6.73% (active) in the assay with K-562 leukemia; 21.9% in the assay on MALME-3M melanoma; 7.42% (active) with MDA-MB-231 breast; -23.9% (active) in the assay on RXF 393 renal; 29.6% with SF-268 CNS. For the same compound, the results for the growth in the assay on SF-295 CNS, in the assay with SF-539 CNS and in the assay on UACC-257 melanoma were 9.82% (active), 7.51% (active) and 28.8%, respectively.

On to `COCC(=O)NNc1[nH]c(-c2ccc(OC)cc2)cc1C#N`, for which the growth is 111% in the assay on DU-145 prostate; 96.9% in the assay on K-562 leukemia; 112% in the assay with MALME-3M melanoma; 102% in the assay on MDA-MB-231 breast; 114% in the assay on RXF 393 renal; 119% in the assay with SF-268 CNS. Moreover, the values for the growth in the assay on SF-295 CNS, with SF-539 CNS and with UACC-257 melanoma were 96%, 96.2% and 109%, respectively.

With `CC1=NN(c2cccc(Cl)c2)C(=O)/C1=C\c1cn(-c2nc(N3CCOCC3)nc(N3CCOCC3)n2)c2ccccc12`, the growth in the assay with DU-145 prostate is 106%; in the assay on K-562 leukemia it was 114%; with MALME-3M melanoma it was 104%; with MDA-MB-231 breast, 112%; in the assay with RXF 393 renal it was 115%; in the assay on SF-268 CNS, 95.4%. In addition, the growth is 105% in the assay with SF-295 CNS, 109% with SF-539 CNS and 106% with UACC-257 melanoma.

For the compound `C[n+]1c2ccccc2c(Nc2ccc(NS(=O)(=O)CCCCN=C(N)N)cc2)c2ccc(N)cc21`, the growth in the assay on DU-145 prostate was 23.7%; in the assay on K-562 leukemia, 41%; in the assay on MALME-3M melanoma, 32.6%; in the assay with MDA-MB-231 breast, 93.9%; in the assay with RXF 393 renal, 71%; with SF-268 CNS, 39.7%. Moreover, the figures for the growth with SF-295 CNS and with SF-539 CNS were 5.07% (active) and 43%, respectively.

Turning to `COc1cc2c(c3c1c(=O)c1cccc(F)c1n3C)C=CC(C)(C)O2`, the growth with DU-145 prostate was 92.9%; in the assay with K-562 leukemia, 74.6%; in the assay on MALME-3M melanoma, 75.9%; with MDA-MB-231 breast, 58.4%; in the assay with RXF 393 renal it was 88.8%; in the assay on SF-268 CNS, 102%. Further, the growth with SF-295 CNS was 91.8%; in the assay on SF-539 CNS, 89%.

Take `COc1ccc(C(=O)NCCNc2nccc(-c3c(-c4ccc(F)cc4)nc4sccn34)n2)cc1`: the growth with DU-145 prostate was 59.1%; in the assay with K-562 leukemia, 59.5%; in the assay on MALME-3M melanoma, 76%; in the assay on MDA-MB-231 breast, 62.2%; in the assay on RXF 393 renal, 72%; with SF-268 CNS, 59.2%. For the same compound, the results for the growth with SF-295 CNS, in the assay on SF-539 CNS and in the assay with UACC-257 melanoma were 61.6%, 79.1% and 89%, respectively.

In the case of `COc1ccc(NC(=O)/C=C(C)/C=C/C=C(C)/C=C/C2=C(C)CCCC2(C)C)cc1`, the growth in the assay on DU-145 prostate was 101%; in the assay with K-562 leukemia, 46.7%; with MALME-3M melanoma it was 68.1%; with MDA-MB-231 breast, 38.3%; in the assay on RXF 393 renal, 79.4%; with SF-268 CNS, 81.4%. Moreover, the growth in the assay on SF-295 CNS was 80%; with SF-539 CNS it was 32.8%; with UACC-257 melanoma it was 87.4%.

For `COCn1c(C(=O)OC)cc2oc(/C=C3/SC(=S)N(N)C3=O)cc21`, the growth with DU-145 prostate is 94.1%; in the assay with K-562 leukemia, 63.7%; in the assay with MALME-3M melanoma, 45.8%; in the assay with MDA-MB-231 breast, 110%; with RXF 393 renal it was 27.6%; in the assay on SF-268 CNS, 73.1%. In addition, the growth in the assay on SF-295 CNS was 82.3%; in the assay on SF-539 CNS, 90.3%; with UACC-257 melanoma, 113%.
